A number with no mark means an inactive call. Active and inactive are the calls of the source.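 Rule for the calls: active = GFP response vs DMSO above 150% with enough events counted; inconclusive = fewer than 70 events counted for a yeast strain; inactive = the rest.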

A short description of this experiment: MEP2-GFP expression modulation in yeast, confirmation, flow cytometry, third cherry pick, S. cerevisiae (AID 504321).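 Note: median per-cell GFP fluorescence by flow cytometry across all yeast cells; ratio of sample to DMSO median GFP so 100% equals the DMSO level.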 The following applies: S. cerevisiae MEP2-GFP strain, 3 h, at 10 µM, stronger effect = higher value.
Consider `COc1ccccc1-c1cc(C(F)(F)F)nc(S(=O)(=O)CCCC(=O)O)n1`, for which the GFP response vs DMSO was 110%. Turning to `CNc1nc(C)c([N+](=O)[O-])c(Nc2ccc(OC)cc2)n1`, the GFP response vs DMSO is 105%. Consider `COc1ccc(NC(=O)ON=C2c3ccccc3-c3ccccc32)cc1`, for which the GFP response vs DMSO was 105%. As to `CCN(CC)c1ncnc2ccc(Br)cc12`, the GFP response vs DMSO was 114%.

With `CC1=NNC(=O)/C1=C\c1cn(-c2ccccc2)nc1-c1ccc(F)cc1`, the GFP response vs DMSO was 131%. In the case of `Nc1[nH]c(=O)nc(Nc2ccccc2)c1N=O` it was 108%. For the compound `Cc1ccc2c(Cl)cc(Cl)c(O)c2n1`, the GFP response vs DMSO was 168% (active). In the case of `COc1ccc(OC)c(Nc2nc(NCCC(C)C)nc(N)c2[N+](=O)[O-])c1` it was 108%; in that of `Cc1cn2c(N)c(C=C3C=C(Cl)C(=O)C(Cl)=C3)c(=O)nc2s1`, 112%; in that of `CC(=O)CC(=O)Nc1ccc(C(N)=O)cc1`, 112%. Turning to `CCc1c(C)nc2c(OC)cccc2c1Cl`, the GFP response vs DMSO was 110%. For `Cc1ccc(NN2C(=O)C=C(c3ccccc3)C2=O)cc1`, the GFP response vs DMSO is 140%.

`COCCNc1nc(N)c([N+](=O)[O-])c(Nc2ccc(F)cc2)n1`: the GFP response vs DMSO is 105%. Consider `O=C(O)c1ccc2cccnc2c1O`, for which the GFP response vs DMSO is 101%. The same measure for `CSc1ccccc1OCc1cc(C(=O)N2CCN(C)C(c3ccccc3)C2)no1` (centres undefined): 103%. On to `C=CCNc1ncnc2ccccc12`, for which the GFP response vs DMSO is 114%. Regarding `COC1=C/C(=C/c2c(N)n3cc(C)sc3nc2=O)C=CC1=O`, the GFP response vs DMSO is 131%.

With `CSc1nc(S(C)(=O)=O)nc2[nH]c(=O)[nH]c12`, the GFP response vs DMSO was 110%. For `CNc1cccc2c1C(=O)c1ccccc1C2=O`, the GFP response vs DMSO was 114%. `CCCOCc1ccc(O)c2ncccc12`: the GFP response vs DMSO is 110%. `Cc1ccc(Nc2cc(=O)[nH]c(=O)[nH]2)cc1Cl`: the GFP response vs DMSO was 101%. Consider `Cc1nc(Nc2ccc(Br)cc2Br)c([N+](=O)[O-])c(=O)[nH]1`, for which the GFP response vs DMSO is 112%.

As for `Oc1c(Cl)cc(Cl)c2cccnc12`, the GFP response vs DMSO is 181% (active). For `COCCCNc1nc(N)c([N+](=O)[O-])c(Nc2cc(OC)ccc2OC)n1`, the GFP response vs DMSO is 110%. As for `CS(=O)(=O)Oc1ccc(Br)c2cccnc12`, the GFP response vs DMSO is 110%. The same measure for `Cn1c(=O)c2c(n3cnnc13)-c1ccccc1CC21CCCC1`: 112%. The same measure for `Cn1cccc1C(=O)Nc1nc(-c2ccccn2)cs1`: 101%. The same measure for `Cc1cccc(Nc2cc(=O)[nH]c(=O)[nH]2)c1C`: 114%; for `COc1ccc(OC)c(N/C(C)=C/C(=O)c2ccccc2)c1`: 114%. Consider `O=C(O)CCS(=O)(=O)c1nc(-c2cccs2)cc(C(F)(F)F)n1`, for which the GFP response vs DMSO was 116%. For the compound `COc1cc(=O)n(C)c2c(O)cccc12`, the GFP response vs DMSO was 110%. Consider `CC(=O)C(Cl)C(=O)Nc1ccccc1` (centres undefined), for which the GFP response vs DMSO was 118%. In the case of `COc1cccc2c(O)cc(=O)n(C)c12`, the GFP response vs DMSO is 108%. Regarding `COc1ccccc1OCc1cc(C(=O)N2CCN(C)C(c3ccccc3)C2)no1` (centres undefined), the GFP response vs DMSO was 110%.

Consider `COc1cccc(N/C=C/C(=O)c2ccc(C)cc2)c1`, for which the GFP response vs DMSO is 112%. The same measure for `CCN(CC)C(=O)Oc1ccnc2cc(Cl)ccc12`: 110%. Regarding `COC(=O)COc1c(Cl)cc(Cl)c2ccc(C)nc12`, the GFP response vs DMSO was 118%. Take `Nc1c(O)ccc2c1C(=O)c1ccccc1C2=O`: the GFP response vs DMSO is 105%. With `O=C(O)c1ccccc1-c1ccccc1C(=O)Nc1ccc(-c2nc3cc(Cl)ccc3o2)cc1`, the GFP response vs DMSO is 116%.

Values taken from PubChem BioAssay AID504321 (NMMLSC, 2011).
